Experimental findings from PubChem BioAssay (NCATS) are described below.

Active and inactive are the calls of the source. The rule behind the calls is not given here.
Potency is the fitted concentration of half-maximal effect.

The subject of this assay is HIV-1 nucleocapsid protein NCp7 (binding to TG oligonucleotide). Put plainly: HIV Nucleocapsid (AID 346).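 Note: potency is for inhibitors that block NC binding and lower polarization.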 The following applies: HIV-1 NC / fluorescein-TGTGTGTG probe, fluorescence polarization. Summed up:
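NCp7 100 nM + fluorescein TG4xF 10 nM; Hepes pH 7.5/250mM NaCl/1uM ZnCl2/0.004% PEG 20000; 1 hr RT; FP, 45 s exposure; oligo-only wells as negative control.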
As to `CC(C)CN1CCCC2(CCN(C(=O)c3cnccn3)CC2)C1`, the Potency is > 20 µM (inactive).

As to `CN(C)c1ncc2nc(-c3cccc(C#N)c3)c(=O)n(C)c2n1`, the Potency was > 20 µM (inactive).

Take `Clc1ccccc1-c1nc(Nc2ccncc2)c2ccccc2n1`: the Potency is > 20 µM (inactive).

On to `CC(=O)N1CCC2(CCCN(c3ccncc3)C2)CC1`, for which the Potency is > 20 µM (inactive).

On to `Cn1cccc1C(=O)N1CCC2(CCCN(C(=O)Nc3cccc(F)c3)C2)CC1`, for which the Potency is > 20 µM (inactive).

Consider `CN1CCN(c2ncncc2-c2ccccc2Cl)CC1`, for which the Potency was > 20 µM (inactive).

For `COc1cccc(Cn2c(=O)c(-c3ccccc3)nc3cnc(N(C)C)nc32)c1`, the Potency is > 20 µM (inactive).

Turning to `CN1CCN(c2ncc3ncc(=O)n(Cc4ccc(F)cc4)c3n2)CC1`, the Potency was > 20 µM (inactive).

As for `Cc1noc(C)c1C(=O)N1CCC2(CCN(C(=O)Nc3ccccc3)CC2)CC1`, the Potency is > 20 µM (inactive).

Regarding `c1nc(NCCN2CCOCC2)c2cc(-c3ccoc3)ccc2n1`, the Potency was > 20 µM (inactive).

Consider `COc1ccc(NC(=O)N2CC3(CCN(C(=O)c4ccncc4)CC3)C2)cc1`, for which the Potency was > 20 µM (inactive).

For `CN(Cc1ccco1)c1ncncc1-c1cccc(NS(C)(=O)=O)c1`, the Potency was > 20 µM (inactive).

For `Cc1cnc(CNc2ncnc3ccc(-c4ccc(N(C)C)cc4)cc23)cn1`, the Potency was > 20 µM (inactive).

For `N#Cc1ccccc1-c1ccc2ncnc(N3CCNCC3)c2c1`, the Potency was > 20 µM (inactive).

For `COc1ccc(Oc2ncc3nc(-c4cc(F)cc(F)c4)c(=O)n(CCC#N)c3n2)cc1`, the Potency is > 20 µM (inactive).

Turning to `O=C(Nc1cccc(F)c1)N1CCC2(CC1)CCN(C(=O)c1cccc(F)c1)CC2`, the Potency was > 20 µM (inactive).

For `CC(=O)NCCNc1ncnc2ccc(-c3ccoc3)cc12`, the Potency is > 20 µM (inactive).

In the case of `COCC(=O)N1CCC[C@@]2(CCN(C(=O)Nc3ccccc3)C2)C1`, the Potency is > 20 µM (inactive).

For `CN(C)Cc1ccccc1-c1nc(NCc2cccs2)c2ccccc2n1`, the Potency is > 20 µM (inactive).

For the molecule `Cn1c(=O)c(-c2cc(F)cc(F)c2)nc2cncnc21`, the Potency is > 20 µM (inactive).

Regarding `COCCn1c(=O)c(C)nc2cnc(Oc3ccc(OC)cc3)nc21`, the Potency was > 20 µM (inactive).

Regarding `COc1ncc2nc(-c3ccc(F)cc3)c(=O)n(C3CC3)c2n1`, the Potency is > 20 µM (inactive).

With `Clc1ccccc1-c1cc(NCc2cccnc2)ncn1`, the Potency is > 20 µM (inactive).

On to `CN(Cc1ccco1)c1ncnc2ccc(-c3cccc(C#N)c3)cc12`, for which the Potency was > 20 µM (inactive).

As to `Cn1cccc1C(=O)N1CCC2(CCN(Cc3ccc(C#N)cc3)CC2)CC1`, the Potency is > 20 µM (inactive).

As for `CC(=O)NCCNc1nc(-c2ccccc2C)nc2ccccc12`, the Potency is > 20 µM (inactive).

Turning to `COc1ccccc1-c1cc(Nc2ccn[nH]2)ncn1`, the Potency was > 20 µM (inactive).

Turning to `c1nc(N2CCNCC2)c2cc(-c3ccoc3)ccc2n1`, the Potency was > 20 µM (inactive).

As to `O=c1c(-c2ccc(F)cc2)nc2cnc(Oc3ccccc3)nc2n1C[C@H]1CCCO1`, the Potency was > 20 µM (inactive).

With `CN(C)c1ncc2nc(-c3cccs3)c(=O)n(CCc3ccccc3)c2n1`, the Potency is > 20 µM (inactive).

As for `O=C(Nc1cccc(F)c1)N1CC[C@@]2(CCCN(C(=O)c3ccco3)C2)C1`, the Potency is > 20 µM (inactive).

As to `COc1ccccc1-c1ccc2ncnc(N3CCOCC3)c2c1`, the Potency was > 20 µM (inactive).

As to `COCCn1c(=O)c(-c2cccs2)nc2cnc(OCc3ccccc3)nc21`, the Potency is > 20 µM (inactive).

For `O=C(Oc1ccccc1)N1CCC2(CC1)CCN(c1ccccn1)CC2`, the Potency is > 20 µM (inactive).

Regarding `Cc1noc(C)c1C(=O)N1CCC2(CCCN(C(=O)Nc3cccc(F)c3)C2)CC1`, the Potency was > 20 µM (inactive).

On to `CS(=O)(=O)N1CCC2(CCN(Cc3nccs3)CC2)CC1`, for which the Potency is > 20 µM (inactive).

`Cc1noc(C)c1-c1nc(N(C)C)c2ccccc2n1`: the Potency was > 20 µM (inactive).

Turning to `O=C(c1csnn1)N1CCC2(CCCN(C(c3ccccc3)c3ccccc3)C2)CC1`, the Potency is > 20 µM (inactive).

Take `Cn1c(=O)c(-c2ccccc2)nc2cnc(Oc3ccccc3)nc21`: the Potency was > 20 µM (inactive).

`COC(=O)N1CCC2(CC1)CN(c1ccccc1)C2`: the Potency was > 20 µM (inactive).
